HT1080-NT tox: kills 2HG-producing HT-1080-NT fibrosarcoma cells; HT-1080-NT fibrosarcoma viability, CellTiter-Glo ATP luminescence, 48 h; Potency, µM (titrated, usually from 46.1 µM), without a hit: top-dose activity, negative = less viability, usual class: cytotoxic; 360,000 compounds, 1.6% hits;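 further: NT is the 2HG producing partner of a matched IDH1 knockdown line; potency means the concentration at half of the fitted maximal effect; 0% = DMSO-treated cells and -100% = media-only wells without cells; nearly all actives have a fitted effect of over 55% in size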
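A 48-hour cytotoxicity screen used HT-1080-NT cells plated 2 hours before compound delivery. ATP-based CellTiter-Glo luminescence measured viability, normalized to DMSO and no-cell controls.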
TDP1 cell noCPT: qHTS for Inhibitors of human tyrosyl-DNA phosphodiesterase 1 (TDP1): qHTS in cells in absence of CPT. DT40 Tdp1-/- hTDP1 cells, no CPT, ATP luminescence, 48 h. Potency, µM (doses to about 46.2 µM), for the others: at the highest dose activity change, negative = growth inhibition, hits mostly inhibitors. 420,000 compounds, 15% hits; further: potency means the concentration at half of the fitted maximal effect; nearly all actives have a fitted effect of over 55% in size
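Readout: luminescence from CellTiter-Glo after 30 min in the dark at RT. Cells: DT40 Tdp1-/- with stable hTDP1, 400/well. Exposure: compounds alone, ≥48 hr, 37 °C.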
TDP1 cell CPT: DT40-hTDP1 cell growth loss with CPT; chicken DT40 Tdp1-/-;hTDP1 cells + 20 nM CPT, ATP luminescence, 48 h; Potency, µM (top dose mostly 46.2 µM), for the others: at the top dose activity change, negative = growth inhibition, most hits filed as inhibitors; 420,000 compounds, 12% hits; AID 686979; further: potency means the concentration at half of the fitted maximal effect; nearly all actives have a fitted effect of over 55% in size
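Chicken DT40 Tdp1-/- cells stably complemented with human TDP1 were seeded at 400 cells/well in medium containing 20 nM camptothecin, exposed to pin-transferred compounds, and grown at 37 °C for at least 48 hr. Viability was read as ATP luminescence.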
HT1080 IDH1KD tx: kills HT-1080 cells with IDH1 knockdown; HT-1080 IDH1 knockdown viability, ATP luminescence, 48 h; Potency, µM (series often up to 46.1 µM), for the others: at the top dose activity, negative = toxicity, most hits filed as cytotoxic; 360,000 compounds, 2% hits; AID 686971;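 further: potency means the concentration at half of the fitted maximal effect; 0% = DMSO wells and -100% = cell-free medium wells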
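HT-1080-IDH1KD cells (IDH1 knocked down), 750/well in RPMI with 5% FBS, treated with compound 48 h at 37 degrees C. Viability by CellTiter-Glo luminescence, normalised to DMSO and no-cell wells; concentration-response curves classed.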
uPA surface inh: inhibitors of cell surface uPA generation. cell surface uPA generation assay, qHTS. Potency, µM (doses to about 38.3 µM), inactives show at the top dose activity change, negative = inhibition, actives largely listed as inhibitors. 330,000 compounds, 0.31% hits. AID 540303; active means well fitted inhibition curve with a large enough effect; inconclusive means small, poorly fitted or top-dose-only effect; inactive means no such curve, though single readings can be large or run the other way; tested in mouse RAW 264.7 cells; further: potency means the concentration at half of the fitted maximal effect; nearly all actives have a fitted effect of over 55% in size
IL-1B inflam inh: inflammasome signaling inhibition, IL-1 beta readout; AID 743279; activity change, % at 57.5 µM; 360,000 compounds, 4.7% hits; THP-1 LPS/ATP IL-1B secretion, AlphaLISA, 16 h; hits give low values; in the data active means activity change below about -50%; inconclusive means mostly about -30% to -49%
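THP-1 cells pretreated 1 hr with compounds (up to 57.5 uM final), then stimulated with LPS (250 ng/mL final) plus ATP (1.25 mM final); secreted IL-1B measured by AlphaLISA after 16 hr, decreased signal indicating inhibition.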
Numbers without * were called inactive; i = inactive; u = inconclusive; x = no result given; [ ] = dose if it differs, or a comment. A selection: hits, their analogues and other compounds. The true share with any hit is near 19%. Unless noted, the call rests on the fitted dose curve; in most records, active means well fitted curve in the direction sought with a large enough effect; inconclusive means small, poorly fitted or top-dose-only effect, or another doubt; inactive means no such curve, though single readings can be large; an effect the other way counts as inactive or inconclusive. Unless noted, on the % scale 0 is the no-effect control and ±100 the full control effect.

SMILES | HT1080-NT tox | TDP1 cell noCPT | TDP1 cell CPT | HT1080 IDH1KD tx | uPA surface inh | IL-1B inflam inh
CCOC(=O)c1sc(NC(=O)CSc2n[nH]c(CC(C)C)n2)nc1C | 19% | u | u | 20% | 3% | -8
CC(CSc1nc2ccccc2s1)Cn1c(N2CCCC2)nc2c1c(=O)[nH]c(=O)n2C (configuration not stated) | -22% | 16µM* | u | u | -2% | -19
CCOC(=O)[C@]12CCCC=C1N(CCC1=CCCCC1)C(=O)[C@H](CC(=O)NCc1ccc(C)o1)C2 | u | 13µM* | u | u | x | -26
CC(=O)c1cccc(CN2CCC(C(=O)Nc3ccc(Oc4cccnc4)cc3)CC2)c1 | -10% | 23µM* | u | u | -7% | i
CCOC(=O)c1c(C)[nH]c(C)c1C(=O)COC(=O)c1c(OC)cccc1OC | -6% | u | -24% | -3% | 9% | 7
CC(NC(=O)c1cc(-c2ccncc2)nc2ccc(Br)cc12)C1CCCO1 (configuration not stated) | -6% | -28% | u | 3% | -5% | 13
CNC[C@H](CC1CCCCC1)NC[C@H](CO)NCCc1cccc(C(F)(F)F)c1 | u | 5.8µM* | 7.3µM* | u | 7.9µM* | -60*
COc1ccc(OC)c(NC(=O)CCCc2ccccc2)c1 | 7% | 2% | 9% | 9% | 4% | 7
CCCCCCNc1c(C(=O)OCC)c(=O)[nH]c2ccccc12 | -11% | u | 16µM* | -23% | -8% | -2
O=C(CNC(=O)OCc1ccccc1)NC(Cc1cnc[nH]1)C(=O)O (configuration not stated) | 5% | 16µM* | u | 23% | 4% | 0
O=C(Nc1ccc2c(c1)OCO2)O[C@@H]1C[C@H]2CCCC(=O)N3CC[C@@H](C1)[C@@H]23 | 12% | -24% | -19% | 14% | -4% | -3
CCOC(=O)c1c(NC(=O)c2cc(Cl)ccc2Cl)sc2c1CCCC2 | x | -7% | -8% | x | x | x
COc1cc2[nH]c3c(=O)n4c(nc3c2cc1OC)SCCC4 | 7.3µM* | u | u | 7.3µM* | -15% | -61*
COc1cccc(-c2sc3ccc(OC)cc3c2C#CC2(O)CCCCC2)c1 | u | 23µM* | u | u | 0% | -25
CC1CCc2[nH]c3ccc(C(=O)N(C)CC(=O)Nc4ccccc4Br)cc3c2C1 (configuration not stated) | -20% | 12µM* | u | u | 0% | -74*
NC(=O)c1nsc(C(=O)N(c2cccc(F)c2)C(C(=O)NCc2ccccc2)c2ccc(O)cc2)c1N (configuration not stated) | -1% | 21µM* | u | -8% | x | -51*
CCOc1cc(C)c(Cl)cc1S(=O)(=O)N(C)C | 6% | u | u | -4% | 0% | 8
C1=CCN(Cc2ccccc2)C1 | -10% | -3% | 11% | 0% | -3% | 14
O=c1cc(CSc2ccccc2)[nH]c(=S)[nH]1 | -4% | -21% | -2% | 4% | -5% | 17
COc1ccc(Cc2ccccc2C(=O)O)cc1 | 0% | -14% | 4% | 11% | -1% | 1
Cc1c(Cl)cccc1NC(=O)c1ncn(-c2ccccc2)n1 | x | -5% | -17% | x | x | x
COc1ccc(CCCNC(=O)C2Cc3c(-c4ccc5c(c4)OCO5)ccnc3O2)cc1 (configuration not stated) | 9.2µM* | u | u | 5.8µM* | x | 52
NC(=O)C1CCCN(C(=O)c2cccc(NC(=O)c3cccs3)c2)C1 (configuration not stated) | 19% | -8% | -9% | 15% | 5% | -16
O=C1[C@H]2[C@@H](c3ccc(C(F)(F)F)cc3)N[C@]3(CCCN(Cc4ccccc4)C3=O)[C@H]2C(=O)N1Cc1ccccc1 | -18% | 23µM* | 23µM* | u | x | -12
CCNC(=O)c1cc2c(=O)n3cccc(C)c3nc2n(CCc2ccccc2)c1=N | -6% | 13µM* | u | -4% | -1% | 13
SMILES | HT1080-NT tox | TDP1 cell noCPT | TDP1 cell CPT | HT1080 IDH1KD tx | uPA surface inh | IL-1B inflam inh
Cc1ccc(C(=O)N/N=C(\CC(C)C)c2ccccc2)cc1 | -7% | 21µM* | u | -1% | -1% | -4
CCCNC(=O)c1ccccc1NC(=O)CN(c1ccccc1)S(=O)(=O)N(C)C | 19% | -23% | 0% | 18% | 1% | 3
CCC1(c2ccc(Cl)cc2)NC(=O)N(CC(=O)NC2CCCCCC2)C1=O (configuration not stated) | 1% | 23µM* | u | -10% | -1% | -30
CCN1CCN(c2nc3c(S(=O)(=O)c4ccc(Br)cc4)nnn3c3ccsc23)CC1 | x | u | -23% | x | x | x
CCOC(=O)CC1(C)Sc2ccccc2N1S(=O)(=O)c1ccc(C)cc1 (configuration not stated) | -29% | u | u | -21% | x | -1
COc1cc(SC)ccc1C(=O)Nc1cccc(C)n1 | -7% | 5.8µM* | u | -7% | -8% | -70*
COc1ccc2nc(C)cc(SCC(=O)N/N=C/c3ccc(O)c(O)c3)c2c1 | -7% | 29µM* | u | -16% | -13% | u
CCN1CCc2c(sc(-n3cccc3)c2C(C)NC(=O)Nc2ccccc2C)C1 (configuration not stated) | x | 23µM* | u | x | x | x
COc1ccccc1NS(=O)(=O)c1ccc(C(N)=O)cc1 | -5% | -22% | 11% | -10% | 4% | -9
COc1ccc(CNC(=O)C(=O)NCC(c2cccnc2)N2CCN(c3ccccc3F)CC2)cc1 (configuration not stated) | x | 18µM* | 12µM* | x | x | x
CNc1nc(-c2ccccc2)c(-c2ccccc2)s1 | 1% | u | u | 4% | x | x
CCC(=O)N1CCc2cc(S(=O)(=O)CCC(=O)N3CCN(c4ccc(C(C)=O)cc4)CC3)ccc21 | 16% | 7.3µM* | 18µM* | 13% | 0% | 2
S=C(NCc1ccco1)Nc1ccc(Cl)cn1 | 4% | u | -26% | -4% | -3% | 16
Cc1ccc(-n2ncc(C(=O)N3CCN(Cc4ccccc4)CC3)c2C2CCN(C(=O)OC(C)(C)C)CC2)c(C)c1 | x | 13µM* | 4.6µM* | x | x | x
O=S(=O)(NN=Cc1cccc(Cl)c1)c1ccccc1 | 16% | u | u | 1% | x | 11
CCCN1CCCc2cc(CN(CCCN3CCOCC3)C(=O)Nc3ccc(OCC)cc3)ccc21 | 0% | u | 26µM* | -10% | x | u
NC(=NCc1ccc(Cl)cc1Cl)NC(=O)c1nc(Cl)c(N)nc1N | x | 4.4µM* | 6.2µM* | x | x | x
CCCc1cc(=O)n2[nH]c(NC(=O)c3ccccc3Cl)nc2n1 | x | -7% | -14% | x | x | x
CCOC(=O)c1c(C)[nH]c(CCC(=O)Nc2ccccc2C(=O)OC)c1C | x | 23µM* | u | x | x | x

Bioassay records deposited in PubChem BioAssay by National Center for Advancing Translational Sciences (NCATS).
